Test results reported in article PMC11006913.
Numbering of substitutions follows the chain as printed.

Molecular target: T1, SIX6 (Homo sapiens, UniProt O95475 114-200, L167I)
T1 sequence: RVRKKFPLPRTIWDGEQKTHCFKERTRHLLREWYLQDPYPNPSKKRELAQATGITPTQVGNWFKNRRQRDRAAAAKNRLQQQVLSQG
Assay: PBM; 200 nM protein, PBS
Settings: dsDNA, one strand shown

| Sequence | binding signal |
| --- | --- |
| AGATGATA | 11.1 upbm affinity estimate (log intensity, higher = more binding, comparable within an allelic series) |
| GGATCACA | 11.1 upbm affinity estimate (log intensity, higher = more binding, comparable within an allelic series) |
| AGTGATCC | 11.1 upbm affinity estimate (log intensity, higher = more binding, comparable within an allelic series) |
| AGGGATCA | 11.1 upbm affinity estimate (log intensity, higher = more binding, comparable within an allelic series) |
| CAGATATC | 11.1 upbm affinity estimate (log intensity, higher = more binding, comparable within an allelic series) |
| ATACTAAC | 10.1 upbm affinity estimate (log intensity, higher = more binding, comparable within an allelic series) |

Molecular target: HOXA4 (Homo sapiens, UniProt Q00056 201-287, W262R)
Sequence (Q00056 201-287 W262R): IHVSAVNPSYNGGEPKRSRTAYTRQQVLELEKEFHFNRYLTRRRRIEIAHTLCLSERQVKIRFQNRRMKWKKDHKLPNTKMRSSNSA
Assay: PBM; 200 nM protein, PBS
Settings: dsDNA, one strand shown

| Sequence | binding signal |
| --- | --- |
| GCCAAGCC | 9.84 upbm affinity estimate (log intensity, higher = more binding, comparable within an allelic series) |
| CCCTGGTC | 9.79 upbm affinity estimate (log intensity, higher = more binding, comparable within an allelic series) |
| TAATTTGA | 10.4 upbm affinity estimate (log intensity, higher = more binding, comparable within an allelic series) |
| AGCCACGG | 9.87 upbm affinity estimate (log intensity, higher = more binding, comparable within an allelic series) |
| ACCTTCGC | 9.98 upbm affinity estimate (log intensity, higher = more binding, comparable within an allelic series) |
| CCGGCAGG | 9.95 upbm affinity estimate (log intensity, higher = more binding, comparable within an allelic series) |
| CCCCAGGC | 9.71 upbm affinity estimate (log intensity, higher = more binding, comparable within an allelic series) |
| GCACCACC | 9.87 upbm affinity estimate (log intensity, higher = more binding, comparable within an allelic series) |
| CCGGACGG | 9.78 upbm affinity estimate (log intensity, higher = more binding, comparable within an allelic series) |
| CAGCCTCC | 9.65 upbm affinity estimate (log intensity, higher = more binding, comparable within an allelic series) |
| CAGGAAGG | 9.86 upbm affinity estimate (log intensity, higher = more binding, comparable within an allelic series) |
| CCCGAGGG | 9.81 upbm affinity estimate (log intensity, higher = more binding, comparable within an allelic series) |
| CAGGCTTC | 9.89 upbm affinity estimate (log intensity, higher = more binding, comparable within an allelic series) |
| CGCGCGCG | 9.91 upbm affinity estimate (log intensity, higher = more binding, comparable within an allelic series) |
| ATGAATGA | 10.2 upbm affinity estimate (log intensity, higher = more binding, comparable within an allelic series) |
| AGCCCGAG | 9.9 upbm affinity estimate (log intensity, higher = more binding, comparable within an allelic series) |
| GCCCCGAC | 9.84 upbm affinity estimate (log intensity, higher = more binding, comparable within an allelic series) |

| Sequence | binding signal |
| --- | --- |
| CCCTCTCG | 9.84 upbm affinity estimate (log intensity, higher = more binding, comparable within an allelic series) |
| CCCCCTTC | 9.36 upbm affinity estimate (log intensity, higher = more binding, comparable within an allelic series) |
| GCCTCCCA | 9.78 upbm affinity estimate (log intensity, higher = more binding, comparable within an allelic series) |
| CCCGACGC | 9.83 upbm affinity estimate (log intensity, higher = more binding, comparable within an allelic series) |
| GGGGGAAC | 9.66 upbm affinity estimate (log intensity, higher = more binding, comparable within an allelic series) |
| GCCCGGAC | 9.85 upbm affinity estimate (log intensity, higher = more binding, comparable within an allelic series) |
| GAGGTTGC | 9.8 upbm affinity estimate (log intensity, higher = more binding, comparable within an allelic series) |
| GCGGACCC | 9.75 upbm affinity estimate (log intensity, higher = more binding, comparable within an allelic series) |
| CCCCACGG | 9.8 upbm affinity estimate (log intensity, higher = more binding, comparable within an allelic series) |
| CCCCCCAG | 9.46 upbm affinity estimate (log intensity, higher = more binding, comparable within an allelic series) |
| CCCGAAGG | 9.83 upbm affinity estimate (log intensity, higher = more binding, comparable within an allelic series) |
| GATCCCCC | 9.9 upbm affinity estimate (log intensity, higher = more binding, comparable within an allelic series) |
| GCCGGCCC | 9.58 upbm affinity estimate (log intensity, higher = more binding, comparable within an allelic series) |
| GACCCTCC | 9.82 upbm affinity estimate (log intensity, higher = more binding, comparable within an allelic series) |
| CCGAGAGG | 9.76 upbm affinity estimate (log intensity, higher = more binding, comparable within an allelic series) |
| CCGAAGGC | 9.78 upbm affinity estimate (log intensity, higher = more binding, comparable within an allelic series) |

Molecular target: HOXC9 (Homo sapiens, UniProt P31274 178-260, K195R)
Sequence (P31274 178-260 K195R): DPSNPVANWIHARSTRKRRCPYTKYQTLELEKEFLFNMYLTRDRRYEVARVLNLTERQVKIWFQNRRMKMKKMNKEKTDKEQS
Assay: PBM; 200 nM protein, PBS
Settings: dsDNA, one strand shown

| Sequence | binding signal |
| --- | --- |
| AGCCACGG | 9.64 upbm affinity estimate (log intensity, higher = more binding, comparable within an allelic series) |
| CCGGACGG | 9.56 upbm affinity estimate (log intensity, higher = more binding, comparable within an allelic series) |
| CCCGAGGG | 9.47 upbm affinity estimate (log intensity, higher = more binding, comparable within an allelic series) |
| CAGGCTTC | 9.38 upbm affinity estimate (log intensity, higher = more binding, comparable within an allelic series) |
| ATGAATGA | 11.2 upbm affinity estimate (log intensity, higher = more binding, comparable within an allelic series) |
| AGCCCGAG | 9.64 upbm affinity estimate (log intensity, higher = more binding, comparable within an allelic series) |
| GCCTCCCA | 9.58 upbm affinity estimate (log intensity, higher = more binding, comparable within an allelic series) |
| CCCGACGC | 9.46 upbm affinity estimate (log intensity, higher = more binding, comparable within an allelic series) |
| GACCCTCC | 9.64 upbm affinity estimate (log intensity, higher = more binding, comparable within an allelic series) |
| CCGAGAGG | 9.41 upbm affinity estimate (log intensity, higher = more binding, comparable within an allelic series) |

Molecular target: HOXC10 (Homo sapiens, UniProt Q9NYD6 254-340)
Sequence (Q9NYD6 254-340): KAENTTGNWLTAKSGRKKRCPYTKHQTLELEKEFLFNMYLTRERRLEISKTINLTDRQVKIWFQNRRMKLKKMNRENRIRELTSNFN
Assay: PBM; 200 nM protein, PBS
Settings: dsDNA, one strand shown

| Sequence | binding signal |
| --- | --- |
| GCCAAGCC | 10.1 upbm affinity estimate (log intensity, higher = more binding, comparable within an allelic series) |
| CCGGCAGG | 10.2 upbm affinity estimate (log intensity, higher = more binding, comparable within an allelic series) |
| CAGGCTTC | 9.9 upbm affinity estimate (log intensity, higher = more binding, comparable within an allelic series) |
| CGCGCGCG | 10.1 upbm affinity estimate (log intensity, higher = more binding, comparable within an allelic series) |
| GCCCCGAC | 10.1 upbm affinity estimate (log intensity, higher = more binding, comparable within an allelic series) |
| CCCTCTCG | 10.1 upbm affinity estimate (log intensity, higher = more binding, comparable within an allelic series) |
| CCCCCTTC | 9.64 upbm affinity estimate (log intensity, higher = more binding, comparable within an allelic series) |
| GAGGTTGC | 9.94 upbm affinity estimate (log intensity, higher = more binding, comparable within an allelic series) |
| CCCCACGG | 10.1 upbm affinity estimate (log intensity, higher = more binding, comparable within an allelic series) |
| CCCGAAGG | 9.96 upbm affinity estimate (log intensity, higher = more binding, comparable within an allelic series) |

Molecular target: ALX4 (Homo sapiens, UniProt Q9H161 200-286)
Sequence (Q9H161 200-286): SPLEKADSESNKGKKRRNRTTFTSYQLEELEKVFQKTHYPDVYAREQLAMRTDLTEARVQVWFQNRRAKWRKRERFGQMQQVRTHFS
Assay: PBM; 200 nM protein, PBS
Settings: dsDNA, one strand shown

| Sequence | binding signal |
| --- | --- |
| ACCTTCGC | 8.16 upbm affinity estimate (log intensity, higher = more binding, comparable within an allelic series) |
| GCCTCCCA | 8.34 upbm affinity estimate (log intensity, higher = more binding, comparable within an allelic series) |
| GCGGACCC | 8.35 upbm affinity estimate (log intensity, higher = more binding, comparable within an allelic series) |
| CCCGAAGG | 7.8 upbm affinity estimate (log intensity, higher = more binding, comparable within an allelic series) |
| CCGAAGGC | 8.05 upbm affinity estimate (log intensity, higher = more binding, comparable within an allelic series) |

Molecular target: T2, PAX4 (Homo sapiens, UniProt O43316 9-242, R200K)
T2 sequence: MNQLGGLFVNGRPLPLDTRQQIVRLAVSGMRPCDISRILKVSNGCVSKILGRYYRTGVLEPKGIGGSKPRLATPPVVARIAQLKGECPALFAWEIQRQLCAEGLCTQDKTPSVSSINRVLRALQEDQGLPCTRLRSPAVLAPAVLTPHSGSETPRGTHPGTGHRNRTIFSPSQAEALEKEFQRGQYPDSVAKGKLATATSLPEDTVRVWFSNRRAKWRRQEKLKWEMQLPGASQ
Assay: PBM; 200 nM protein, PBS
Settings: dsDNA, one strand shown

| Sequence | binding signal |
| --- | --- |
| CCCTGGTC | 9.07 upbm affinity estimate (log intensity, higher = more binding, comparable within an allelic series) |
| TAATTTGA | 11.7 upbm affinity estimate (log intensity, higher = more binding, comparable within an allelic series) |
| GCACCACC | 9.27 upbm affinity estimate (log intensity, higher = more binding, comparable within an allelic series) |

Molecular target: PRRX1 (Homo sapiens, UniProt P54821 80-166, F113S)
Sequence (P54821 80-166 F113S): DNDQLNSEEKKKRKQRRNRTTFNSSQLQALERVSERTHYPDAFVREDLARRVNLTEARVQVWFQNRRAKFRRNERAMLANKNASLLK
Assay: PBM; 200 nM protein, PBS
Settings: dsDNA, one strand shown

| Sequence | binding signal |
| --- | --- |
| TAATTTGA | 10.7 upbm affinity estimate (log intensity, higher = more binding, comparable within an allelic series) |
| CCCCAGGC | 9.11 upbm affinity estimate (log intensity, higher = more binding, comparable within an allelic series) |
| CAGGAAGG | 9.25 upbm affinity estimate (log intensity, higher = more binding, comparable within an allelic series) |
| CAGGCTTC | 9.37 upbm affinity estimate (log intensity, higher = more binding, comparable within an allelic series) |
| GCCCCGAC | 9.25 upbm affinity estimate (log intensity, higher = more binding, comparable within an allelic series) |
| GGGGGAAC | 9.45 upbm affinity estimate (log intensity, higher = more binding, comparable within an allelic series) |
| GAGGTTGC | 9.19 upbm affinity estimate (log intensity, higher = more binding, comparable within an allelic series) |
| CCCCCCAG | 9 upbm affinity estimate (log intensity, higher = more binding, comparable within an allelic series) |

Molecular target: T3, PAX4 (Homo sapiens, UniProt O43316 9-242)
T3 sequence: T2 sequence with K192R
Assay: PBM; 200 nM protein, PBS
Settings: dsDNA, one strand shown

| Sequence | binding signal |
| --- | --- |
| CCCTGGTC | 9.08 upbm affinity estimate (log intensity, higher = more binding, comparable within an allelic series) |
| TAATTTGA | 12.2 upbm affinity estimate (log intensity, higher = more binding, comparable within an allelic series) |
| GCACCACC | 9.29 upbm affinity estimate (log intensity, higher = more binding, comparable within an allelic series) |

Molecular target: HOXB6 (Homo sapiens, UniProt P17509 132-218, K202E)
Sequence (P17509 132-218 K202E): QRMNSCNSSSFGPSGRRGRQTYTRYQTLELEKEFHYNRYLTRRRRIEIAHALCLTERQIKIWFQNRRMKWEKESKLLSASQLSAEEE
Assay: PBM; 200 nM protein, PBS
Settings: dsDNA, one strand shown

| Sequence | binding signal |
| --- | --- |
| CCGGACGG | 8.96 upbm affinity estimate (log intensity, higher = more binding, comparable within an allelic series) |
| CAGCCTCC | 8.86 upbm affinity estimate (log intensity, higher = more binding, comparable within an allelic series) |
| GCCCGGAC | 9.01 upbm affinity estimate (log intensity, higher = more binding, comparable within an allelic series) |
| GCCGGCCC | 8.94 upbm affinity estimate (log intensity, higher = more binding, comparable within an allelic series) |

Molecular target: ALX4 (Homo sapiens, UniProt Q9H161 200-286, Q225E)
Sequence (Q9H161 200-286 Q225E): as the sequence (Q9H161 200-286) above, with Q26E counted along it
Assay: PBM; 200 nM protein, PBS
Settings: dsDNA, one strand shown

| Sequence | binding signal |
| --- | --- |
| ACCTTCGC | 8.2 upbm affinity estimate (log intensity, higher = more binding, comparable within an allelic series) |
| GCCTCCCA | 8.34 upbm affinity estimate (log intensity, higher = more binding, comparable within an allelic series) |
| GCGGACCC | 8.27 upbm affinity estimate (log intensity, higher = more binding, comparable within an allelic series) |
| CCCGAAGG | 8.2 upbm affinity estimate (log intensity, higher = more binding, comparable within an allelic series) |
